Screens from PubChem BioAssay.
Shown are actives, neighbours in structure and some others; about 4.3% of the full set was active somewhere.
ADAM17 inh: inhibits human ADAM17; P78536; recombinant ADAM17, EDANS/DABCYL FRET peptide cleavage; inhibition, % at 6.95 µM; 0.83% of 370,000 active;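 active means inhibition above the mean of compounds lying between control limits plus 3 SD, set per campaign, cut at about 8.5% in these data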;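 further: 0% = DMSO-only wells as the low control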
FAS TE block: blocks the thioesterase domain of human fatty acid synthase. recombinant FAS-TE, OMFH fluorogenic substrate, fluorescence endpoint. P49327. inhibition, % at 15 µM. 0.67% of 360,000 active;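 active means compounds whose normalised, plate-corrected inhibition of enzyme fluorescence in the single-dose primary screen is 50% or more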;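 further: 0% = DMSO with enzyme and 100% = substrate without enzyme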
ADAM10 inh: inhibits human ADAM10 | O14672 | recombinant ADAM10, EDANS/DABCYL FRET peptide cleavage, 3 h | inhibition, % at 7 µM | 0.62% of 370,000 active | AID 720582;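 active means inhibition above a per-campaign cutoff equal to the mean of compounds falling between control-based bounds plus 3 SD, cut at about 20% in these data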;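 further: 0% = DMSO wells while the 100% control is not disclosed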
NR3A LBD binder: NR3A (human) ligand-binding domain modulation; Tm shift relative to glycine control, % at 25 µM; NR3A LBD differential scanning fluorimetry, Tm shift; 0% = protein alone, 100% = glycine-bound protein; 2.5% of 340,000 active;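 active means melting temperature shift of at least 10% of the positive control shift, at one fixed dose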
sPLA2-III inh: Inhibits HGIII-sPLA2 liposome hydrolysis, primary screen; Q9NZ20; QFRET BODIPY PC-A2 liposome hydrolysis, fluorescence; inhibition, % at 12.2 µM; 0.56% of 370,000 active; AID 743126;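 active means inhibition above mean plus 3 SD of compounds lying within the high and low control bounds, cut at about 19% in these data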;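 further: 0% = median of test compound wells and 100% = no enzyme DMSO wells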
Target sequence (Q9NZ20 whole entry, looked up): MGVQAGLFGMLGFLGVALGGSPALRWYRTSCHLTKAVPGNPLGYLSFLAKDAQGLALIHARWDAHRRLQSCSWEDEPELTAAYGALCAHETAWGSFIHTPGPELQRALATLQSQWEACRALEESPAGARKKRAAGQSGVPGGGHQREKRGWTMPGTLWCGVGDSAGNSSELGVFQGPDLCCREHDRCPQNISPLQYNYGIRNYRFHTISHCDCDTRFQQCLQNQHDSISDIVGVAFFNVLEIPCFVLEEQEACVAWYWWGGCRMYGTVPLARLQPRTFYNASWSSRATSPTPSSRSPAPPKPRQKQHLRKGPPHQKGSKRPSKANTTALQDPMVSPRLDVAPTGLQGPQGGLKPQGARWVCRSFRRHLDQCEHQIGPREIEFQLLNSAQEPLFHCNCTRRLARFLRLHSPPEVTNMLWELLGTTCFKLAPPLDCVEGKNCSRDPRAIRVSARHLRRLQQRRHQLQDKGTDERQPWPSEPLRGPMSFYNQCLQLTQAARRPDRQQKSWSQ
Starred values were filed as active, the others as inactive; i = inactive; x = no result given.

SMILES	ADAM17 inh	FAS TE block	ADAM10 inh	NR3A LBD binder	sPLA2-III inh
CN(C(=O)c1cccc(NC(=O)Cc2ccc(NC(=O)C3CCCN(S(=O)(=O)c4cccc([N+](=O)[O-])c4)C3)cc2)c1)C1CCC1 (configuration not stated)	6	31	-1	11*	-6
CCOc1ccc(/C=N/NC(=O)c2nnn(-c3nonc3N)c2COc2ccc(F)cc2)cc1	-6	1	-4	39*	-1
COc1ccc(OC)c(NC(=O)c2ccccc2N(Cc2ccccc2)C(=O)C(C)Cl)c1 (configuration not stated)	-8	x	-53	x	13
O=C(Nc1ccc(OC(F)F)c(Cl)c1)c1cccc(OC(F)F)c1	x	32	x	34*	x
CC(C)[C@H](NC(=O)c1cccs1)C(=O)N1CCC[C@H]1C(=O)NCc1ccccc1	2	x	2	x	0
COc1cccc(-c2c(-c3ccccc3OC)ncn2Cc2cccc(-c3ccccc3)c2)c1	-1	x	-5	x	-15
O=C(O)C1C2C=CC(C2)C1C(=O)OC1CC2CCC1C2 (configuration not stated)	-6	-14	1	14*	6
O=C(Nc1cc(C(F)(F)F)ccc1N1CCOCC1)c1cccs1	2	15	8	2	3
Cc1cc(SCC(=O)c2ccc(O)c(O)c2)nc2ccccc12	5	7	16	12*	5
CC(C)OP(=O)(OC(C)C)C(Nc1ccccc1)c1ccc2c(c1)OCO2 (configuration not stated)	-6	-4	7	12*	8
CC(=O)Nc1sc(NC(=O)c2ccccc2)nc1-c1cccs1	-1	-2	-10	18*	7
O=C(Nc1ccc(-c2nc3ccccc3o2)cc1)c1ccc2c(c1)OCO2	-7	-3	-9	25*	4
CCOC(=O)Cc1csc(NC(=O)c2sc3nc4ccc(C)cc4cc3c2N)n1	-5	-56	-16	3	-3
Cc1ccc2nc(Cl)c(/C=N/NC(=O)c3ccccc3O)cc2c1	-3	-7	-9	20*	4
O=C(NNc1c2ccccc2nc2ccccc12)c1ccccc1O	-41	18	-115	18*	9
CCOCCCNC(=O)C1(O)c2cc(Br)ccc2NC(=O)N1c1ccc(CC)cc1 (configuration not stated)	-2	-1	2	18*	-2
S=C(NCCCc1ccccc1)Nc1ccccc1	0	-1	-1	-9	4
O=C(O)c1cc(S(=O)(=O)N(Cc2ccccc2)c2ccc(Cl)cc2)ccc1Cl	0	1	7	39*	-22
Cc1ccccc1/C=N/Nc1nc2ccccc2[nH]1	-4	-3	-7	-6	-2
COC(=O)C1=C(C)N(Cc2ccccc2C(F)(F)F)C(=NCc2ccccc2C(F)(F)F)NC1c1cccc(F)c1 (configuration not stated)	0	x	7	x	-10
CCO[C@@H]1OC(C(=O)NCc2ccccc2)=C[C@H](c2ccc(Br)cc2)[C@H]1CCCO	3	13	12	-6	-13
CC(=O)c1c(C)oc2ccc(NS(=O)(=O)c3cccs3)cc12	-3	1	-2	17*	-1
Cc1cc2nc(-c3ccc(SCC(=O)Nc4ccc5c(c4)OCCO5)nc3)[nH]c2cc1C	-32	-13	-108	15*	-30
O=S(=O)(N/N=C\c1cn(-c2ccccc2)nc1-c1ccccc1)c1ccccc1	3	24	12	20*	-32
CCN(c1ccccc1)S(=O)(=O)c1cccc(C(=O)NCC2(N(C)C)CCCCC2)c1	-1	-6	-6	25*	-2
SMILES	ADAM17 inh	FAS TE block	ADAM10 inh	NR3A LBD binder	sPLA2-III inh
O=C(O)c1ccc(-c2ccc(/C=N/Nc3ccc([N+](=O)[O-])cc3)o2)cc1	-31	2	-83	10*	-4
COc1cccc(-c2nn(-c3ccc(C)cc3)cc2C(=O)N(C)CC(=O)Nc2cccc(F)c2)c1	8	27	20	13*	-28
O=C(Nc1nnc(-c2ccc(F)cc2)s1)C1CCN(S(=O)(=O)c2ccc(Cl)cc2)CC1	-4	-12	-1	-3	-1
COc1cccc(NC(=O)CSc2nnc(NC(=O)C3CC3)s2)c1	0	-4	1	31*	-7
O=C(Nc1ccc(S(=O)(=O)N2CCOCC2)cc1)c1nn(-c2ccc(F)cc2)ccc1=O	-1	0	7	-1	-1
Cc1ccc(-n2ccc(=O)c(C(=O)Nc3ccc(S(=O)(=O)N4CCOCC4)cc3)n2)cc1	-6	5	-12	12*	7
COc1ccc(CN2C(=O)CCCC2(C)c2nnnn2-c2c(C)cccc2C)cc1OC (configuration not stated)	-1	x	1	x	-8
CCOC(=O)CC1(O)CSc2nc(N)cc(=O)n21 (configuration not stated)	2	x	1	x	-5
O=C(c1cc(Cl)cc(Cl)c1)N1CC[C@H]2[C@H](CCCN2Cc2ccc(F)cc2)C1	i	x	0	x	-2
Cc1ccc(CN[C@@H]2CC[C@@]34CCCN3C(=O)CCC[C@H]4C2)cc1	1	x	4	x	2
NS(=O)(=O)c1ccc(-c2ccc(/C=N/Nc3ccc(C(=O)O)cc3)o2)cc1	-21	-4	-42	3	-8
Cc1ccc(-c2nnc(SCC(=O)NN=Cc3c[nH]c4ccccc34)n2-c2ccccc2)cc1	6	x	14	x	-18
C[C@@H](CCCCC1(C)OCCO1)CCC(=O)N(c1ccccc1)c1ccccc1	0	x	-6	x	-2
Cc1noc(-c2ccc(C(F)(F)F)cc2)c1NC(=O)Nc1ccc(Cl)cc1	1	1	2	30*	-2
CC(C)(C)c1ccc(Cn2nnc3c(=O)[nH]c(C4CCCN(C(=O)Cc5cccs5)C4)nc32)cc1 (configuration not stated)	1	-32	6	-18	-45
COC(=O)c1cc(S(=O)(=O)N2CCN(c3ccc([N+](=O)[O-])cc3)CC2)c[nH]1	1	14	9	207*	-14
COCO[C@@H]1CC(CO)=C[C@H]2OCO[C@H]21	-2	x	0	x	1
COc1cccc(C(=O)NNC(=O)c2sccc2-n2cccc2)c1	-2	-1	10	-1	2
Cc1cccc(NC(=O)c2cc(-c3cc(C)c(C)cc3O)n[nH]2)c1	-2	-2	8	14*	9
O=C(CSCc1ccc(F)cc1)Nc1ccccc1C(=O)N1CCOCC1	-1	-11	1	3	12
Cc1ccc(/C=C2/CNC/C(=C/c3ccc(C)cc3)C2=O)cc1	-4	-4	-14	31*	6
CS(=O)(=O)c1ccc(C(=O)OCC#CCSc2nnc(-c3cccc4ccccc34)o2)cc1	-8	x	-12	x	5
O=C(Nc1ccc(Cl)cc1)c1nc[nH]c1C(=O)NCCCCNC(=O)c1[nH]cnc1C(=O)Nc1ccc(Cl)cc1	-7	7	2	26*	8
COc1cc(/C=C2/C(=O)N(c3cccc(Br)c3)N=C2C)cc(OC)c1O	0	-6	6	15*	3
O=C(Cn1cc(/C=N/NC(=O)c2ccccc2Br)c2ccccc21)Nc1ccc(F)cc1	7	39	5	10*	-37
